Measured values reported in the supplement of paper PMC12645437, “Orthogonal IMiD-Degron Pairs Induce Selective Protein Degradation in Cells” (ACS Chemical Biology, 2025).
The full ranking holds about 8,300 sequences; the median of “log2 fold change of degron read counts, EGFP-low vs EGFP+ sorted cells (limma voom), compound-induced degradation” is about -1.1, and the highest 2% start at about 3.2. This is one part of a sample in which the highest values are shown more often than they occur.

T1: CRBN, Q96SW2
T1 chain: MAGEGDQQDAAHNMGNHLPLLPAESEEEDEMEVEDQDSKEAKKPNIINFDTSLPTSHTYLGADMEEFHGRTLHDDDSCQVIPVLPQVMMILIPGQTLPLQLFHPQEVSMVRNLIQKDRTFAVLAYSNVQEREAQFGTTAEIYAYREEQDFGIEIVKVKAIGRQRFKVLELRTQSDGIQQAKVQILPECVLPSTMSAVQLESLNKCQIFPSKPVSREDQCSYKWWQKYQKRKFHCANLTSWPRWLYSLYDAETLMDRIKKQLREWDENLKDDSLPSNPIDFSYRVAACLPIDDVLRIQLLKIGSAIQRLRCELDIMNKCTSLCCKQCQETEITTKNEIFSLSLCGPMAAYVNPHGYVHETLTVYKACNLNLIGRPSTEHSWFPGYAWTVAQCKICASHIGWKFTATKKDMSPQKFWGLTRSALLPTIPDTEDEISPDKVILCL


Target: T1, CRBN, Q96SW2
Assay: log2 fold change of degron read counts, EGFP-low vs EGFP+ sorted cells (limma voom), compound-induced degradation; higher = more compound-induced degradation of the degron-EGFP fusion; degrons are variants of IKZF1/3 zinc finger 2; compound dose not given here
Settings: Jurkat, 18 h
[1] = compound: compound 19 (5-tert-butyl-thalidomide)
[2] = compound: compound 22 (5-morpholino-thalidomide)
[3] = compound: compound 33 (diphenyl IMiD analogue)
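Further: pooled lentiviral library of zinc finger degron-EGFP fusions in mCherry-positive Jurkat cells, FACS-sorted after compound exposure, with degron abundance counted by next-generation sequencing.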

Sequence | log2 fold change of degron read counts [1] | log2 fold change of degron read counts [2] | log2 fold change of degron read counts [3] | log2 fold change of degron read counts (compound: thalidomide)
FQCEVCGARFTQKGNLLRHIKL [46F_47Q_49E_50V_52G_53A_54R_55F_67L_, Q9UKT9] | -0.109 | 1.95 | 1.42 | 3.71
FLCEVCGARFTQKGNLLRHIKL [46F_47L_49E_50V_52G_53A_54R_55F_67L_, Q9UKT9] | -0.109 | -1.35 | -0.123 | 2.09
FGCEVCGALFTQKGNLLRHIKL [46F_47G_49E_50V_52G_53A_54L_55F_67L_, Q9UKT9] | 2.18 | 0.893 | 1.4 | -0.493
FGCEVCGARFTQKGNLLRHIKL [46F_47G_49E_50V_52G_53A_54R_55F_67L_, Q9UKT9] | 3.86 | 2.74 | -0.6 | 1.27
FACEVCGARFTQKGNLLRHIKL [46F_47A_49E_50V_52G_53A_54R_55F_67L_, Q9UKT9] | 3.91 | 3.03 | -0.415 | 1.17
FMCEVCGARFTQKGNLLRHIKL [46F_47M_49E_50V_52G_53A_54R_55F_67L_, Q9UKT9] | 0.167 | -0.178 | 1.48 | 1.48
FACEVCGALFTQKGNLLRHIKL [46F_47A_49E_50V_52G_53A_54L_55F_67L_, Q9UKT9] | 1.98 | -0.613 | -0.457 | -1.05
FKCEVCGARFTQKGNLLRHIKL [46F_47K_49E_50V_52G_53A_54R_55F_67L_, Q9UKT9] | -1.76 | -3.02 | -3.44 | -1.87
FACEVCGADFTQKGNLLRHIKL [46F_47A_49E_50V_52G_53A_54D_55F_67L_, Q9UKT9] | 1.11 | -1.42 | -1.53 | -1.97
FGCEVCGADFTQKGNLLRHIKL [46F_47G_49E_50V_52G_53A_54D_55F_67L_, Q9UKT9] | -1.71 | -2.17 | -0.906 | -1.3
FVCEVCGARFTQKGNLLRHIKL [46F_47V_49E_50V_52G_53A_54R_55F_67L_, Q9UKT9] | 1.35 | 2.78 | 0.984 | 3.25
FNCEVCGARFTQKGNLLRHIKL [46F_47N_49E_50V_52G_53A_54R_55F_67L_, Q9UKT9] | 2.12 | 0.955 | -0.805 | 0.249
FACDQCGAYFTQKGNLLRHIKL [46F_47A_49D_50Q_52G_53A_54Y_55F_67L_, Q9UKT9] | -1.75 | -2.34 | -1.85 | -2.43
FLCSVCGHQFTQKGNLLRHIKL [46F_47L_49S_50V_52G_53H_54Q_55F_67L_, Q9UKT9] | -2.83 | -2.7 | -2.54 | -2.76
FKCDQCGACFTQKGNLLRHIKL [46F_47K_49D_50Q_52G_53A_54C_55F_67L_, Q9UKT9] | -2.75 | -3.31 | -3.66 | -3.24
FLCPQCGAIFTQKGNLLRHIKL [46F_47L_49P_50Q_52G_53A_54I_55F_67L_, Q9UKT9] | -1.63 | -1.54 | -0.716 | -0.881
FKCDICGASFTQKGNLLRHIKL [46F_47K_49D_50I_52G_53A_54S_55F_67L_, Q9UKT9] | -0.288 | -2.66 | -3.19 | -1.69
FACDVCGAQFTQKGNLLRHIKL [46F_47A_49D_50V_52G_53A_54Q_55F_67L_, Q9UKT9] | 1.75 | -0.392 | -1.04 | -1.67
FECEICGAVFTQKGNLLRHIKL [46F_47E_49E_50I_52G_53A_54V_55F_67L_, Q9UKT9] | -0.462 | -0.764 | 1.98 | 2.39
FHCEICGAVFTQKGNLLRHIKL [46F_47H_49E_50I_52G_53A_54V_55F_67L_, Q9UKT9] | 1.69 | 1.65 | 1.31 | 0.109
FWCEICGAVFTQKGNLLRHIKL [46F_47W_49E_50I_52G_53A_54V_55F_67L_, Q9UKT9] | 3.33 | 3.51 | 2.5 | 0.916
FTCEICGAVFTQKGNLLRHIKL [46F_47T_49E_50I_52G_53A_54V_55F_67L_, Q9UKT9] | 0.417 | 1.97 | 2.08 | 2.64
FMCEICGAVFTQKGNLLRHIKL [46F_47M_49E_50I_52G_53A_54V_55F_67L_, Q9UKT9] | -1.1 | -0.16 | 2.5 | 1.37
FSCEICGAVFTQKGNLLRHIKL [46F_47S_49E_50I_52G_53A_54V_55F_67L_, Q9UKT9] | 2.73 | 1.89 | 2.49 | 1.44
FNCEICGAVFTQKGNLLRHIKL [46F_47N_49E_50I_52G_53A_54V_55F_67L_, Q9UKT9] | 1.15 | -0.231 | 0.00137 | -0.335
FCCEICGAVFTQKGNLLRHIKL [46F_47C_49E_50I_52G_53A_54V_55F_67L_, Q9UKT9] | 1.77 | 1.91 | 2.47 | 2.16
FFCEICGAVFTQKGNLLRHIKL [46F_47F_49E_50I_52G_53A_54V_55F_67L_, Q9UKT9] | 3.46 | 3.76 | 2.2 | 1.64
FACEICGAVFTQKGNLLRHIKL [46F_47A_49E_50I_52G_53A_54V_55F_67L_, Q9UKT9] | 3.29 | 2.39 | 1.27 | 0.606
FGCEICGAVFTQKGNLLRHIKL [46F_47G_49E_50I_52G_53A_54V_55F_67L_, Q9UKT9] | 2.88 | 2.6 | 2.14 | 1.13
FYCEICGAVFTQKGNLLRHIKL [46F_47Y_49E_50I_52G_53A_54V_55F_67L_, Q9UKT9] | 3.66 | 3.6 | 2.79 | 1.07
